ClpP mod: qHTS Assay for Activators of ClpP | ATP-dependent Clp protease proteolytic subunit (Bacillus subtilis (strain 168)), P80244 | purified B. subtilis ClpP, FRET peptide cleavage, 20 min | Potency, µM (top dose mostly 57.5 µM), for inactives: at the top dose activity change, negative = active | hit rate 1.9% among 340,000 | AID 651965, 2013; active = well fitted falling curve with a large enough effect; inconclusive = small, poorly fitted or top-dose-only effect; inactive = no such curve, though single readings can be large or run the other way; note: potency is the fitted concentration of half-maximal effect; the source files actives as falling curves though it sought activators and does not explain the sign; nearly all actives have a fitted effect of over 65% in size
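Buffer: 100 mM Tris/HCl pH8, 100 mM KCl, 0.05% low protease BSA, 2.5% glycerol, 0.01% Tween-20. ClpP 10 microg/mL final; 20 min RT; delta FRET normalized to ADEP and DMSO controls.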
D3 antag: D3 dopamine receptor (human) antagonism; hit rate 2.5% among 360,000; P35462; D3R cells, DiscoveRx beta-arrestin luminescence, antagonist mode; stronger effect = lower value; max response, negative = inhibition, %; in the data active = max response below about -50%; inconclusive = no clear call, values can overlap the other calls; note: % is set by controls: 0 for no effect and ±100 for the full control effect
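Cells plated overnight at 1500 cells/well, then exposed to library compounds with dopamine controls for 90 minutes at 37 degrees C. DiscoveRx reagent added for 30–60 minutes at room temperature; luminescence read, quantitative HTS format.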
TDP1 cell noCPT: qHTS for Inhibitors of human tyrosyl-DNA phosphodiesterase 1 (TDP1): qHTS in cells in absence of CPT | DT40 Tdp1-/- hTDP1 cells, no CPT, ATP luminescence, 48 h | Potency, µM (series often up to 46.2 µM), for inactives: at the top dose activity change, negative = growth inhibition, actives largely listed as inhibitors | hit rate 15% among 420,000; note: potency is the fitted concentration of half-maximal effect; % is set by controls: 0 for no effect and ±100 for the full control effect; nearly all actives have a fitted effect of over 55% in size
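Growth kinetics read by CellTiter-Glo luminescence after ≥48 hr at 37 °C. Cells: DT40 Tdp1-/- stably carrying human TDP1, 400 per well, compound exposure in the absence of CPT (DMSO vehicle).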
IL1B secr inh: blocks inflammasome-driven IL-1 beta release; THP-1 LPS/ATP IL-1B secretion, AlphaLISA, 16 h; stronger effect = lower value; activity change, % at 57.5 µM; hit rate 4.7% among 360,000; AID 743279; in the data active = activity change below about -50%; inconclusive = mostly about -30% to -49%; note: % is set by controls: 0 for no effect and ±100 for the full control effect
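THP-1 cells pretreated 1 hr with compounds (up to 57.5 uM final), then stimulated with LPS (250 ng/mL final) plus ATP (1.25 mM final); secreted IL-1B measured by AlphaLISA after 16 hr, decreased signal indicating inhibition.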
DT40 TDP1 CPT: growth inhibition of DT40 Tdp1-/-;hTDP1 cells with camptothecin (screen for TDP1 inhibitors); chicken DT40 Tdp1-/-;hTDP1 cells + 20 nM CPT, ATP luminescence, 48 h; Potency, µM (titrated, usually from 46.2 µM), inactives show top-dose activity change, negative = growth inhibition, usual class: inhibitors; hit rate 12% among 420,000; note: potency is the fitted concentration of half-maximal effect; % is set by controls: 0 for no effect and ±100 for the full control effect; nearly all actives have a fitted effect of over 55% in size
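Chicken DT40 Tdp1-/- cells complemented with human TDP1, 400 cells/well, exposed to compounds plus 20 nM camptothecin for at least 48 h at 37 C; viability read as ATP content by CellTiter-Glo luminescence.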
DRD3 agonist: activates the human D3 dopamine receptor. D3R DiscoveRx beta-arrestin cells, luminescence, 90 min. max activation, %. P35462. hit rate 0.58% among 410,000. AID 652048; in the data active = max activation above about 30%; note: 0% is about no effect
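Agonist mode: compounds and dopamine controls were applied to plated cells for 90 min at 37 degrees C after an overnight attachment at 1500 cells/well. Luminescent read-out followed 30 - 60 minutes at room temperature with DiscoveRx detection reagent.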
An asterisk follows results filed as active; i = inactive; ? = inconclusive; . = no result given. A selection: hits, their analogues and other compounds. The true share with any hit is near 21%. Unless noted, calls come from the whole dose curve; as a rule, active = well fitted inhibition curve with a large enough effect; inconclusive = small, poorly fitted or top-dose-only effect; inactive = flat fitted curve, though single readings scatter.

SMILES	ClpP mod	D3 antag	TDP1 cell noCPT	IL1B secr inh	DT40 TDP1 CPT	DRD3 agonist
O=C(CCC1N=C2c3ccccc3N=C(SCC(=O)Nc3ccccc3F)N2C1=O)NCc1ccccc1 (stereo not drawn)	?	.	?	.	?	9
COc1cccc(NC(=O)[C@H](NC(=O)[C@@H]2Cc3ccccc3CN2)c2ccccc2)c1	-4%	-92*	7%	7	1%	-18
O=c1c(-c2cccc3ccccc23)[n+]([O-])c2ccccc2n1O	-5%	-53*	-13%	33	-12%	-2
COc1ccccc1N1CCN(c2ncc3c(n2)CCN(Cc2ccc(C)s2)C3)CC1	-12%	.	?	.	?	4
CCCn1c(N)c(N(CCOC)C(=O)c2ccccc2F)c(=O)[nH]c1=O	.	-5	-4%	-3	12%	-6
CSc1ccccc1NC(=O)CSc1nncs1	-2%	-9	1%	-9	4%	-2
CC(=O)NC(NC(=S)Nc1ccc(N=Nc2ccccc2C)cc1C)C(Cl)(Cl)Cl (stereo not drawn)	-1%	-81*	?	-15	?	-1
CCOC(=O)c1c(S(=O)(=O)N2CCC(C(=O)N3CCN(c4ccccc4F)CC3)CC2)c(C)n(C)c1C	-3%	.	-25%	.	?	2
O=C(Cn1c(-c2ccccc2)noc1=O)Nc1ccc(S(=O)(=O)N2CCOCC2)cc1	-2%	11	-6%	-3	4%	1
COCCCN1C(=O)c2ccccc2CC1(C)C(=O)NC1CCCCC1 (stereo not drawn)	1%	.	-9%	.	2%	1
Cc1c(Nc2nc3ccccc3nc2N2CCN(c3ccccc3)CC2)c(=O)n(-c2ccccc2)n1C	-1%	42	15µM*	-19	21µM*	2
COc1ccc(C(=O)/C=C/c2ccc(O)cc2)c(O)c1C/C=C(\C)CCC=C(C)C	-4%	0	?	-87*	?	7
CCCN1C(=O)/C(=C\C=C2/C=CN(CC)c3ccccc32)SC1=S	-12%	-12	10µM*	-12	?	3
COc1ccccc1CSc1nc2c(c(=O)n(C)c(=O)n2C)n1C	-2%	13	-4%	36	?	2
O=[N+]([O-])c1ccc(Cl)cc1N1CCCCC1	-2%	-5	-16%	5	?	2
CCOC(=O)c1cccc(S(=O)(=O)N(CCO)Cc2cc3cc(OC)ccc3[nH]c2=O)c1	?	5	-7%	0	-16%	-3
CCC(CC)C(=O)Nc1ccc2nc(SCC(=O)N3c4ccccc4CC3C)sc2c1 (stereo not drawn)	2%	.	16µM*	.	12µM*	19
COc1cc(C(O)c2nc(-c3ccc4ccccc4c3)cs2)ccc1F (stereo not drawn)	-3%	-5	21µM*	-17	23µM*	-8
COc1ccc(C(O)Cc2nccn2C)cc1 (stereo not drawn)	-1%	2	-16%	0	-18%	7
O=C(Nc1ccon1)c1ccc(Cl)c(S(=O)(=O)N2CCCCC2)c1	-27%	-15	23µM*	i	?	3
Cc1cc(C)c(C(=O)Cn2cnc3cc([N+](=O)[O-])ccc3c2=O)cc1C	-12%	7	18µM*	2	?	1
N#Cc1cnn2c(-c3ccc(Cl)cc3Cl)ccnc12	.	-14	?	1	-14%	-6
CCC(=O)N1CCc2cc(S(=O)(=O)NCCC(=O)Nc3ccc(C)cc3C)ccc21	-1%	.	23µM*	.	?	0
Cc1ccc(-n2c(SCC(=O)Nc3cccc(Cl)c3)nc3n[nH]c(C)c3c2=N)cc1	4%	.	7.3µM*	.	8.2µM*	-4
COc1ccc(-n2ncc(C(=O)NCCc3ccsc3)c2C2CCN(C(=O)OC(C)(C)C)CC2)cc1	1%	.	?	.	23µM*	4
SMILES	ClpP mod	D3 antag	TDP1 cell noCPT	IL1B secr inh	DT40 TDP1 CPT	DRD3 agonist
CCC(=O)N1CCN(CCN=CC2=C(O)CC(C)(C)CC2=O)CC1	1%	-3	8%	4	5%	15
CCOCCCNC(=O)Cn1nc(C)n2c(cc3cc(C)ccc32)c1=O	-9%	.	-9%	.	1%	7
Cc1cccc(Cn2c(SCC(=O)Nc3ccccc3)nc3c2c(=O)[nH]c(=O)n3C)c1	-3%	-25	21µM*	?	?	-4
CN(CC(=O)Nc1ccc(F)c(F)c1F)C(=O)C1CSC2(C)CCC(=O)N12 (stereo not drawn)	-1%	4	0%	0	-22%	2
CC(=O)Nc1ccc(-c2csc(NC(=O)CCNC(=O)c3ccco3)n2)cc1	.	-2	?	-17	-26%	-3
Cc1ccc(-n2cnc3cc(C(=O)NCCC4=CCCCC4)ccc32)c(C)c1	-1%	.	?	.	?	-12
CCOC(=O)Cn1c(=NC(=O)C(C)C)sc2c(C)cc(C)cc21	.	18	15µM*	31	?	6
COc1ccc(-c2noc(C3CCCN(C(=O)c4ccccc4OC)C3)n2)cc1OC (stereo not drawn)	-2%	19	?	-9	?	22
Cc1cc(NS(=O)(=O)c2ccc(NC(=O)c3ccc([N+](=O)[O-])s3)cc2)nc(C)n1	1%	18	1%	-53*	-27%	1
CCOCCCNC(=O)C(c1ccccc1)N(Cc1ccc2c(c1)OCO2)C(=O)c1ccc(NC(C)=O)cc1 (stereo not drawn)	0%	.	-25%	.	?	4
COCCn1nnnc1C(c1cccc(C#N)c1)N1CCCCCC1 (stereo not drawn)	1%	-75*	?	3	-2%	-2
CC(C)(C)NC(=S)NNC(=O)c1ccccc1Cl	-10%	-10	10µM*	34	15µM*	5
O=C1CC(c2nc(-c3ccccc3)no2)CN1c1ccc2c(c1)OCCO2 (stereo not drawn)	0%	.	-12%	.	-10%	9
COc1ccc(-c2nc3ccccc3n3c(-c4cccc(C)c4)c4c(=O)n(C)c(=O)n(C)c4c23)cc1OC	-1%	.	18µM*	.	16µM*	1
